PubChem BioAssay (NCI)
Values joined by “and” are separate entries in the source; they are usually repeats but may differ in a detail not shown here. Equal entries are not always repeated. This is part of a sample that, as a whole, favours compounds with a hit. Of some 79,000 tested, about 15% had one in any assay. No stated cut-off is given here; in the data, active means growth inhibition above about 70%; inactive means the rest.

Experiments:
[1] = NCI Yeast Anticancer Drug Screen. Data for the rad50 strain (AID 155);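 further: 0% = growth of vehicle-only cultures of the same strain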; settings: S. cerevisiae rad50 strain growth inhibition; at 50.0 µM; active compounds read high
Procedure, shortened: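 Inhibition values express reduced yeast growth in compound-treated cultures relative to vehicle-treated controls.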

[2] = NCI Yeast Anticancer Drug Screen. Data for the mec2-1 strain (AID 157); settings: S. cerevisiae mec2-1 strain, at 50.0 µM, active compounds read high
Procedure, shortened: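 Test agents were screened against the mec2-1 yeast strain, with defined DNA repair or cell cycle alteration. Growth was scored as inhibition against vehicle-only controls.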

[3] = NCI Yeast Anticancer Drug Screen. Data for the sgs1 mgt1 strain (AID 161);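 further: 0% = growth of cultures given vehicle only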; settings: S. cerevisiae sgs1 mgt1 strain, at 50.0 µM, active compounds read high
Procedure, shortened: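 Mutant yeast exposed to compound; growth scored against vehicle-only wells.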

[4] = NCI Yeast Anticancer Drug Screen. Data for the cln2 rad14 strain (AID 165);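 further: 0% = growth equal to vehicle treated cultures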; settings: S. cerevisiae cln2 rad14 strain, at 50.0 µM, active compounds read high
Procedure, shortened: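 Growth of compound-exposed yeast (cln2 rad14 genotype) measured and expressed as inhibition relative to vehicle.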

[5] = NCI Yeast Anticancer Drug Screen. Data for the bub3 strain (AID 167); settings: S. cerevisiae bub3 mutant strain, at 50.0 µM, active compounds read high
Procedure, shortened: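 Steps: expose the mutant yeast strain to compound; grow alongside vehicle-treated cultures; measure growth; express inhibition against the vehicle cultures.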

[6] = NCI Yeast Anticancer Drug Screen. Data for the mlh1 rad18 strain (AID 175); settings: S. cerevisiae mlh1 rad18 strain growth inhibition; at 50.0 µM; active compounds read high
Procedure, shortened: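 In this whole-cell yeast screen, a strain with altered DNA damage repair is challenged with compound, and its growth is measured against matched vehicle-treated controls.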

Measured: growth inhibition

CN(Cc1ccccc1)C1=NCCN1
inactive: [1] -1.85% | [2] 7.1% | [3] -2.95% | [4] -47.8% | [5] 15.1% | [6] 9.95%

Nc1ncnc(N)n1
inactive: [1] -7.3% | [2] -17.1% | [3] 13.3% | [4] -28.8% | [5] -2.2% | [6] -9.65%

CC1(C)N=C(N)N=C(N)N1c1cccc(CCC(=O)Nc2ccc[n+](Cc3ccc(S(=O)(=O)F)cc3)c2)c1
inactive: [1] -1.3% | [2] -8.35% | [3] 13.4% | [4] -17.8% | [5] -9.55% | [6] -11.9%

c1c[nH]c(Cc2ncc(Cc3cnc[nH]3)[nH]2)n1
inactive: [1] 4.4% | [2] -20.6% | [3] -9.55% | [4] 21.8% | [5] -13% | [6] -9.6%

S=c1nccc[nH]1
inactive: [1] 37.5% | [2] 24.2% | [3] 34.5% | [4] 37.5% | [5] 0.35% | [6] 17.4%

CCN(CC)P1(=O)OP(=O)(N(CC)CC)OP(=O)(N(CC)CC)O1 (centres undefined)
inactive: [1] -0.5% | [2] 7% | [3] 11.8% | [4] 14.3% | [5] -9.7% | [6] -11.6%

C1CC[N-]CC1.CC(=N\O)/C(C)=N/O.CC(=N\O)/C(C)=N/O.[CH2-]Cl.[Co+2]
inactive: [1] 4.6% | [2] 14.8% | [3] 14.4% | [4] -31.6% | [5] 20.1% | [6] 27.9%

CC(=O)CC(C)=O.CC(=O)CC(C)=O.CC(=O)CC(C)=O.[Co]
inactive: [1] -27.8% and 13.9% | [2] -50.8% and -4.9% | [3] -4.85% and 26.6% | [4] -20.4% and -16.4% | [5] -45% and 23.6% | [6] -10.2% and 21.3%

O=C(CCl)Oc1ccccc1Cl
inactive: [1] -19.5% | [2] -5.4% | [3] -31.1% | [4] -42.9% | [5] -23.9% | [6] -31.6%

[CH3][Sb]([CH3])[S]C1OC(CO)C(O)C(O)C1O (centres undefined)
inactive: [1] -10.3% | [2] 0.9% | [3] 29.9% | [4] -15.8% | [5] 25.5% | [6] -17.8%

CC12CCC3C(=CC=C4CC(O)CCC43C)C1CCC2=O (centres undefined)
inactive: [1] 1.9% and 14.2% | [2] 17.2% and 0.65% | [3] 18.6% and 10.6% | [4] 0.95% and -45.7% | [5] 22.9% and -11.6% | [6] 23.1% and 16.1%

O=C(O)/C=C\c1c[nH]c2ccccc12 (tested in a mixture with another compound)
inactive: [1] -3.3% | [2] -7.35% | [3] -13.4% | [4] 0.95% | [5] -10.8% | [6] -12.2%

CC(=O)OC1CC(OC2C(O)CC(OC3C(O)CC(OC4CCC5(C)C(CCC6C5CC(O)C5(C)C(C7=CC(=O)OC7)CCC65O)C4)OC3C)OC2C)OC(C)C1OC1OC(CO)C(O)C(O)C1O (centres undefined)
inactive: [1] 6.05% | [2] -15.4% | [3] -25.1% | [4] 5% | [5] 5.7% | [6] 10.6%

NC(=O)C(CBr)NCc1ccccc1 (centres undefined)
inactive: [1] -0.1% | [2] -13.6% | [3] -6.15% | [4] -27.8% | [5] 6.7% | [6] -10.6%

COc1cc(OC)cc(C(=O)Cc2c(C(=O)c3ccccc3)c3ccccc3n2C(=O)c2ccccc2)c1
inactive: [1] -5.5% | [2] -6% | [3] 0.1% | [4] -50.3% | [5] -2.15% | [6] 3.2%

CCNC(Cc1ccccc1)C1CCCO1 (centres undefined)
inactive: [1] 3.15% | [2] -0.35% | [3] -15.6% | [4] 2% | [5] -18.4% | [6] -27.9%

Cc1ccc(C(C)(C)C)c(OP(=S)(S)Oc2cc(C)ccc2C(C)(C)C)c1.[Pb]
inactive: [1] 5.9% | [2] -1.85% | [3] -1.3% | [4] 9.7% | [5] -13.7% | [6] 7.3%

CCOC(OCC)c1ccc(N(C)C)cc1.[C-]#[O+].[C-]#[O+].[C-]#[O+].[Cr]
inactive: [1] -8.25% | [2] -30.2% | [3] 37.8% | [4] -4.5% | [5] -8.3% | [6] 4.6%

CN(C)P1P(N(C)C)P(N(C)C)P1N(C)C (centres undefined)
inactive: [1] -25.4% | [2] 9.75% | [3] 2.2% | [4] -58.7% | [5] -7.5% | [6] -1.2%
